Results published in PMC7862700, “An all-to-all approach to the identification of sequence-specific readers for epigenetic DNA modifications on cytosine”.

Experiments:
Assay in all cases: DAPPL (digital affinity profiling via proximity ligation, sequencing); 10 mM Tris-HCl pH 7.5, 50 mM NaCl, 1 mM DTT, 4% glycerol, room temperature, 30 min; GST-TFs on glutathione beads, 16-mer random dsDNA library, 0.1% formaldehyde crosslink after washing; high values mean tight binding
FLI1 = molecular target: T1, FLI1 (Homo sapiens, UniProt Q01543 1-452); settings: protein: recombinant; tags: N-terminal GST; dsDNA, one strand shown
T1 sequence: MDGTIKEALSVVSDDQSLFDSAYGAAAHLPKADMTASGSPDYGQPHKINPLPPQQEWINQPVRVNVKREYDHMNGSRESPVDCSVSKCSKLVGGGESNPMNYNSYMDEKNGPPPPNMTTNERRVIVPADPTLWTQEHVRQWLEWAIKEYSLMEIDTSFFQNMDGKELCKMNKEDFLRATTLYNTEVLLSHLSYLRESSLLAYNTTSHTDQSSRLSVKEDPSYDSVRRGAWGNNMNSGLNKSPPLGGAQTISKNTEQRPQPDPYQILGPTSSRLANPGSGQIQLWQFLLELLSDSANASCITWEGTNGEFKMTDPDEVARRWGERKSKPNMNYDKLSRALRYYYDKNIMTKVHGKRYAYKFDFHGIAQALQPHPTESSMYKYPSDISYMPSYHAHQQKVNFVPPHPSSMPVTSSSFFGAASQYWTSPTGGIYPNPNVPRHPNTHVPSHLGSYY
In short: (§1)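 Pools of DNA-barcoded human transcription factors, expressed in yeast as GST fusions on glutathione beads and combined with a tag-only sample, were incubated with 200 nmole of a 16-mer random double-stranded DNA library. Incubation took 30 min at room temperature in Tris/NaCl/DTT/glycerol buffer and was followed by washing, 0.1% formaldehyde crosslinking, proximity ligation (BsaI/T4 ligase, 1 h, 37 °C), PCR amplification and sequencing on an Illumina NextSeq500. Binding signal is the ratio of a hexamer's read frequency for a factor to its frequency for the tag-only sample.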

ELK1 = molecular target: T2, ELK1 (Homo sapiens, UniProt P19419 1-428); settings: protein: recombinant; tags: N-terminal GST; dsDNA, one strand shown
T2 sequence: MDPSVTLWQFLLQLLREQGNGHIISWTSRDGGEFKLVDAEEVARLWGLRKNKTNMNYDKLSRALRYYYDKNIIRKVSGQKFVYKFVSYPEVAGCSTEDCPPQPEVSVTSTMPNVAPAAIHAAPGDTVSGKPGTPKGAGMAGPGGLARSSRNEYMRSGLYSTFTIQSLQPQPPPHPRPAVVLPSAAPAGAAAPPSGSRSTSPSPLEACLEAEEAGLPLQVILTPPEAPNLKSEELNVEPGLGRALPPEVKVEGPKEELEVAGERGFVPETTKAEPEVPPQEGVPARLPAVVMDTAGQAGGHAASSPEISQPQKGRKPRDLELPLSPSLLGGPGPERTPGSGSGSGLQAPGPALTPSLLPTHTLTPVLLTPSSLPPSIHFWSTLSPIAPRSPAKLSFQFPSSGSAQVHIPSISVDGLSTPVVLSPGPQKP
In short: as §1

GABPA = molecular target: T3, GABPA (Homo sapiens, UniProt Q06546 1-454); settings: protein: recombinant; tags: N-terminal GST; dsDNA, one strand shown
T3 sequence: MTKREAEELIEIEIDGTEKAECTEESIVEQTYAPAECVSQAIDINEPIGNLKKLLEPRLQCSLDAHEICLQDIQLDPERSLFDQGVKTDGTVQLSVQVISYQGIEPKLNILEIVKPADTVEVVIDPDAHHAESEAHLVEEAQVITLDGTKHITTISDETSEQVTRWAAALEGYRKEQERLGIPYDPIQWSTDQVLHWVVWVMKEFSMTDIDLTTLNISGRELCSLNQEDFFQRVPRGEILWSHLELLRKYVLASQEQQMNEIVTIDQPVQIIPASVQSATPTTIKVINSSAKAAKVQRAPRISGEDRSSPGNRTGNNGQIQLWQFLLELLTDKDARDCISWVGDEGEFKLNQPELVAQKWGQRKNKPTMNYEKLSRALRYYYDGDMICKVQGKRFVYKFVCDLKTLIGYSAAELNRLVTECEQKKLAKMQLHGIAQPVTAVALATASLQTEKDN
In short: as §1

ERG = molecular target: T4, ERG (Homo sapiens, UniProt P11308 1-479); settings: protein: recombinant; tags: N-terminal GST; dsDNA, one strand shown
T4 sequence: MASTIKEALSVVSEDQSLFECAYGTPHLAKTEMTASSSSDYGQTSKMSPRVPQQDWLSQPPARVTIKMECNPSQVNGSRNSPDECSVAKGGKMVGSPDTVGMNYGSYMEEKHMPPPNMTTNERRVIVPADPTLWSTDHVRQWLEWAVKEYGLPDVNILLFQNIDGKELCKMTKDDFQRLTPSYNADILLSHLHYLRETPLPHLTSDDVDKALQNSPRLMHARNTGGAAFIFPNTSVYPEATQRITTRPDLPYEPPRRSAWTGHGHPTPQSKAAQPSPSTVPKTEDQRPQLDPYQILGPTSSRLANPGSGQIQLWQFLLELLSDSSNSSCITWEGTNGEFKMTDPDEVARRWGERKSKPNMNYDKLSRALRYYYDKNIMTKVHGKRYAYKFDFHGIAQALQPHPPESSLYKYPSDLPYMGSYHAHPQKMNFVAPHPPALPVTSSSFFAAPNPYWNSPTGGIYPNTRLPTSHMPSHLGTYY
In short: as §1

ELF1 = ELF1 (Homo sapiens, UniProt P32519 1-619); settings: protein: recombinant; tags: N-terminal GST; dsDNA, one strand shown
In short: as §1

EHF = molecular target: T5, EHF (Homo sapiens, UniProt Q9NZC4 1-300); settings: protein: recombinant; tags: N-terminal GST; dsDNA, one strand shown
T5 sequence: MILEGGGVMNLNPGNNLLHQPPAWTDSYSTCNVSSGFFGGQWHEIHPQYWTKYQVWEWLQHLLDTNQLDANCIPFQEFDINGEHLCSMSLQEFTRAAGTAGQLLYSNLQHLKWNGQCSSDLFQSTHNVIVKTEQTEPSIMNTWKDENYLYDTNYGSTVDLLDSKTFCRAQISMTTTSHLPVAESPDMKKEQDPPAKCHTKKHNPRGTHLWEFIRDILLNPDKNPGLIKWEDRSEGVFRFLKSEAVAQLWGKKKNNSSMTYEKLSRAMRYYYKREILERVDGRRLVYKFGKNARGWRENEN
In short: as §1

SPI1 = SPI1 (Homo sapiens, UniProt P17947 1-270); settings: protein: recombinant; tags: N-terminal GST; dsDNA, one strand shown
In short: as §1

SPIB = SPIB (Homo sapiens, UniProt Q01892 1-262); settings: protein: recombinant; tags: N-terminal GST; dsDNA, one strand shown
In short: as §1

ELK3 = molecular target: T6, ELK3 (Homo sapiens, UniProt P41970 1-407); settings: protein: recombinant; tags: N-terminal GST; dsDNA, one strand shown
T6 sequence: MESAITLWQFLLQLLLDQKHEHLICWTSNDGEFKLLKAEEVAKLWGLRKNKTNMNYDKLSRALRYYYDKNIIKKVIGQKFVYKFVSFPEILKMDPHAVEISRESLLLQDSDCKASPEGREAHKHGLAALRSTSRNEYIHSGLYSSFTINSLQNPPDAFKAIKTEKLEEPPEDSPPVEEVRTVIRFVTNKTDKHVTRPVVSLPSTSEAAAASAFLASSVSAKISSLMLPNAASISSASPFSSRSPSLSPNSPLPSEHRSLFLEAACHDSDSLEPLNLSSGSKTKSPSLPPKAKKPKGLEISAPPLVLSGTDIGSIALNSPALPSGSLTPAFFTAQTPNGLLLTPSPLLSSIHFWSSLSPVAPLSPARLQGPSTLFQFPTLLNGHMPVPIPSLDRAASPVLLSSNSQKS
In short: as §1

FEV = molecular target: T7, FEV (Homo sapiens, UniProt Q99581 1-238); settings: protein: recombinant; tags: N-terminal GST; dsDNA, one strand shown
T7 sequence: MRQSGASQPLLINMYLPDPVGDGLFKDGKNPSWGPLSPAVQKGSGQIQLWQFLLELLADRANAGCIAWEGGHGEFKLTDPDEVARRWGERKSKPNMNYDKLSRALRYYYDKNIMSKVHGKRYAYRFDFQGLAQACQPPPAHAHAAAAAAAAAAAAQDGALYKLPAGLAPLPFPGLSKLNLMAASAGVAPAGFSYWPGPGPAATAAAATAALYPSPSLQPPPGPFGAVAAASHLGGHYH
In short: as §1

ETV5 = ETV5 (Homo sapiens, UniProt P41161 1-510); settings: protein: recombinant; tags: N-terminal GST; dsDNA, one strand shown
In short: as §1

HSF1 = HSF1 (Homo sapiens, UniProt Q00613 1-529); settings: protein: recombinant; tags: N-terminal GST; chain copies: 3; dsDNA, one strand shown
In short: as §1

SPIC = molecular target: T8, SPIC (Homo sapiens, UniProt Q8N5J4 1-248); settings: protein: recombinant; tags: N-terminal GST; dsDNA, one strand shown
T8 sequence: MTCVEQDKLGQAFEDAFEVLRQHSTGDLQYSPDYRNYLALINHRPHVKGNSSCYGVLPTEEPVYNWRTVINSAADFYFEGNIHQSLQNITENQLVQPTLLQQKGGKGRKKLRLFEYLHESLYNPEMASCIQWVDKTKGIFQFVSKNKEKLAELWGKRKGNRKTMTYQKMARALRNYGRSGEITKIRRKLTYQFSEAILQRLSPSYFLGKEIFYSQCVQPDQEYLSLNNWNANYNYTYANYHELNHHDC
In short: as §1

ELF4 = ELF4 (Homo sapiens, UniProt Q99607 1-663); settings: protein: recombinant; tags: N-terminal GST; dsDNA, one strand shown
In short: as §1

ELK4 = molecular target: T9, ELK4 (Homo sapiens, UniProt P28324-2 1-405); settings: protein: recombinant; tags: N-terminal GST; dsDNA, one strand shown
T9 sequence: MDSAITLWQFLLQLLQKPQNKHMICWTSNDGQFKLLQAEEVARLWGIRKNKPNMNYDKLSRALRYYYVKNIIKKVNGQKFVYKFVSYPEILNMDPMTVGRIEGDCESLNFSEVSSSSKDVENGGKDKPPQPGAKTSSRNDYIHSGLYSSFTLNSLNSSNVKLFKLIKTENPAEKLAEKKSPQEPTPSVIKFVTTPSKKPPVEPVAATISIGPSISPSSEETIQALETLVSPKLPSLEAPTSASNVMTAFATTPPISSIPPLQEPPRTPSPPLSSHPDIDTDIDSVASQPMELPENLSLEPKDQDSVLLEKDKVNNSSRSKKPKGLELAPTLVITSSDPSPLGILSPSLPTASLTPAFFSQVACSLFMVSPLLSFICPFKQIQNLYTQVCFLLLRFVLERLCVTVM
In short: as §1

ETV2 = molecular target: T10, ETV2 (Homo sapiens, UniProt O00321 1-342); settings: protein: recombinant; tags: N-terminal GST; dsDNA, one strand shown
T10 sequence: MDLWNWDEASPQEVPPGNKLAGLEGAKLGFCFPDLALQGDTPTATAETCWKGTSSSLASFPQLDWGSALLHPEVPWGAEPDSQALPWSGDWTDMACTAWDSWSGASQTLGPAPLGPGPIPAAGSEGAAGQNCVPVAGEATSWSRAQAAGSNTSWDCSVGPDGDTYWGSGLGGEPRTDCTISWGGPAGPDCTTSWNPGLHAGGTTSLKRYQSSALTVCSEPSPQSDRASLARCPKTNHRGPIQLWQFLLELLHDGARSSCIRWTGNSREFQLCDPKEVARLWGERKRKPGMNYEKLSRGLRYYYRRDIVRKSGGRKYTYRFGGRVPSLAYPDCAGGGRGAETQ
In short: as §1

ELF3 = molecular target: T11, ELF3 (Homo sapiens, UniProt P78545 1-371); settings: protein: recombinant; tags: N-terminal GST; dsDNA, one strand shown
T11 sequence: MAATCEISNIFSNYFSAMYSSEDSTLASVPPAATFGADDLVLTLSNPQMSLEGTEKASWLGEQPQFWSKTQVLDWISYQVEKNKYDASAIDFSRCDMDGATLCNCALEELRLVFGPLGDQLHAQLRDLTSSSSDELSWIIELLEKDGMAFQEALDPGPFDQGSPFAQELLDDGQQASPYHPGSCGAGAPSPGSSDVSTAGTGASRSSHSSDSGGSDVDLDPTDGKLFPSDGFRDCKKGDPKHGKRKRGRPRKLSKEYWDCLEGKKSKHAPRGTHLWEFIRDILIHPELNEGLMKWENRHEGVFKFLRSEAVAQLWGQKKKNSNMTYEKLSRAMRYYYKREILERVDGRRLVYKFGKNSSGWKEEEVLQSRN
In short: as §1

CRX = CRX (Homo sapiens, UniProt O43186 1-299); settings: protein: recombinant; tags: N-terminal GST; dsDNA, one strand shown
In short: as §1

ETV1 = ETV1 (Homo sapiens, UniProt P50549 1-477); settings: protein: recombinant; tags: N-terminal GST; dsDNA, one strand shown
In short: as §1

ETV5, sequence (P41161 whole entry): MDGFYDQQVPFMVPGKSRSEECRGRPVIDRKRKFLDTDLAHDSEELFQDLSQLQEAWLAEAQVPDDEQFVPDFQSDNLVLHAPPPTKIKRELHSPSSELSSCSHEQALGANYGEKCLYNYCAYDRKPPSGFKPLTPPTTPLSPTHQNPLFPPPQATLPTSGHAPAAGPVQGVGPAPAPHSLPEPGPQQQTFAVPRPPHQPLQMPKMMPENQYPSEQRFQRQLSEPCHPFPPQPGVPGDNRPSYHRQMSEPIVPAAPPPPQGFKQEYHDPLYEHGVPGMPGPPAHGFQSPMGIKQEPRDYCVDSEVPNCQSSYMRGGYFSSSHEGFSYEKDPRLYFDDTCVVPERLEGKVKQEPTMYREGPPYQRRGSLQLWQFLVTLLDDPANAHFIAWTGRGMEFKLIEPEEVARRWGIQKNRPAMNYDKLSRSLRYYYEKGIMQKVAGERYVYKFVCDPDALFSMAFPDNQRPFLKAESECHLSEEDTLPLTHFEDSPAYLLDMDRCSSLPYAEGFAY
CRX, sequence (O43186 whole entry): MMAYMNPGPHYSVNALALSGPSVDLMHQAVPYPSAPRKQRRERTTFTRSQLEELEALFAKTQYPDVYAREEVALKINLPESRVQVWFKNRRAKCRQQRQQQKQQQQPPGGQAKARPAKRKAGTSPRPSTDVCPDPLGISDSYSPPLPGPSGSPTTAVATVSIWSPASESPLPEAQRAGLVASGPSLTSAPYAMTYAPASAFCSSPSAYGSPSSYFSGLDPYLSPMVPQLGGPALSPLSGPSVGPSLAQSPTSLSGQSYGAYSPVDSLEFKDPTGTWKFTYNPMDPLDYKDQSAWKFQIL
ELF4, sequence (Q99607 whole entry): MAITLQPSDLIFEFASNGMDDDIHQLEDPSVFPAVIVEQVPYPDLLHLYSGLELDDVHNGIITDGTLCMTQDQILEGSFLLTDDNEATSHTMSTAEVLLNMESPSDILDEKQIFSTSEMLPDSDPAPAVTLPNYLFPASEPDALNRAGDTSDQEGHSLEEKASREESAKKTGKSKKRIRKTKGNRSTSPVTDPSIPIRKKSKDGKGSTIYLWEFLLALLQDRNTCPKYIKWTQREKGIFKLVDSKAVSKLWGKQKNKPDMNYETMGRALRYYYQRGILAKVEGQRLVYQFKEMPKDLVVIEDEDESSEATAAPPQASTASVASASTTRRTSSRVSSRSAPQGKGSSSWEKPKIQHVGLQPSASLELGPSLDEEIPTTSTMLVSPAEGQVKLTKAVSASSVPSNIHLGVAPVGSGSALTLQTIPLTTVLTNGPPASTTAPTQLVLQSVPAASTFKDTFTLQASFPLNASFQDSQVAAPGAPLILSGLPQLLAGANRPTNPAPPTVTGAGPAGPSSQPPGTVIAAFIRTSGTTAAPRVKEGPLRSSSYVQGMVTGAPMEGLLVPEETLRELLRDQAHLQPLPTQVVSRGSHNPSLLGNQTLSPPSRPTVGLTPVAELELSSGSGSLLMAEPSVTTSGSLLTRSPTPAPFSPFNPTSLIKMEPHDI
ETV1, sequence (P50549 whole entry): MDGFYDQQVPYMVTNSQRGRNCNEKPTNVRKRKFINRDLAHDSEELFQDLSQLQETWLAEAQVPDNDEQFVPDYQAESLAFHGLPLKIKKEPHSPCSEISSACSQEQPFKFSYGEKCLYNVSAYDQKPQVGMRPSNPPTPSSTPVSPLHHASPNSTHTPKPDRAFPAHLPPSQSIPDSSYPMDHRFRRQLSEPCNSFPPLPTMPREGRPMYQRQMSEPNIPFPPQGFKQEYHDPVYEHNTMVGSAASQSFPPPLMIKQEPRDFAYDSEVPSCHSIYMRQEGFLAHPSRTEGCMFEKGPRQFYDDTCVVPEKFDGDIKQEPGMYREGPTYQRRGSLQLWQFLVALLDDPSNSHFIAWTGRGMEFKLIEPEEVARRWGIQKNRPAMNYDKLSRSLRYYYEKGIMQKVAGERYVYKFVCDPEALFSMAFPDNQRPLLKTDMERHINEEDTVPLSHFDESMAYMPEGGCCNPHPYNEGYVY
ELF1, sequence (P32519 whole entry): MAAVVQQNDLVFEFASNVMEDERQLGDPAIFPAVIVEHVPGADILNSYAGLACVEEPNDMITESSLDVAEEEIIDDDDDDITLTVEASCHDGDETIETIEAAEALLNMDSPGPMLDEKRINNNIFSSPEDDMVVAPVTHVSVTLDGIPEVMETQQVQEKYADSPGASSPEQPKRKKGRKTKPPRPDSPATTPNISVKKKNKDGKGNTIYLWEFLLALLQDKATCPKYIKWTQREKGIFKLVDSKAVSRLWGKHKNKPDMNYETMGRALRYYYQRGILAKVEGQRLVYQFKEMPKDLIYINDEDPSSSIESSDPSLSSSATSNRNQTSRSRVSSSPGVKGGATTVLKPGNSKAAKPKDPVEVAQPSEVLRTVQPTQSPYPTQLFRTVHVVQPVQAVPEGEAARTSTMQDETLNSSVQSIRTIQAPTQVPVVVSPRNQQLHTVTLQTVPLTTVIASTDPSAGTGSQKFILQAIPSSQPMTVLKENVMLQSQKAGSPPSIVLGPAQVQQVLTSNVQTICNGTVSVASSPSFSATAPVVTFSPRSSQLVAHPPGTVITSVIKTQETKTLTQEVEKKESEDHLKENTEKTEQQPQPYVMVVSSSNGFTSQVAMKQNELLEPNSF
HSF1, sequence (Q00613 whole entry): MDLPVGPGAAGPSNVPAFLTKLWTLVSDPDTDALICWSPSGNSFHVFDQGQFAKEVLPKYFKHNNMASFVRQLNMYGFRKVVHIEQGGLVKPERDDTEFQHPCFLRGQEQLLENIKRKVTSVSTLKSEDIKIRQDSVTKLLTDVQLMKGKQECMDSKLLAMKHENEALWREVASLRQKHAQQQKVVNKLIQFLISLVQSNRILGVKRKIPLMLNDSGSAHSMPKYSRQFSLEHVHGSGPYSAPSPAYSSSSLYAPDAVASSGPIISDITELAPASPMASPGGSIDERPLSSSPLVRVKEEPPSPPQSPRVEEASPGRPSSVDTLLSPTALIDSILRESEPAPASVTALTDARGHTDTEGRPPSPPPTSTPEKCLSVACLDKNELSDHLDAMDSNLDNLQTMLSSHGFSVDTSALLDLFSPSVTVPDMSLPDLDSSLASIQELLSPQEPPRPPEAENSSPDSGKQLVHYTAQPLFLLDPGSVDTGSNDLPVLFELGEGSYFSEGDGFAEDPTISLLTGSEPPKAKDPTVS
SPIB, sequence (Q01892 whole entry): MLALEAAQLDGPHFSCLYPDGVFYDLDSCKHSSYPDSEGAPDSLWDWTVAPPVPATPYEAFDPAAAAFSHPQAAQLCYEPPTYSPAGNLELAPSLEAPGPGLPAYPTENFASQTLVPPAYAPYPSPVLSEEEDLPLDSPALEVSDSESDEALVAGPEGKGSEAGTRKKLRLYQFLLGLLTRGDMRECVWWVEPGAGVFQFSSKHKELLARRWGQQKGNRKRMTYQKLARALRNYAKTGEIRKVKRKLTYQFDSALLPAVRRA

Sequence: AACCCC
- binding signal (FLI1): 1.08 fold enrichment (6-mer frequency, TF over GST control)
- binding signal (ELK1): 1.17 fold enrichment (6-mer frequency, TF over GST control)
- binding signal (GABPA): 1.1 fold enrichment (6-mer frequency, TF over GST control)
- binding signal (ERG): 1.17 fold enrichment (6-mer frequency, TF over GST control)
- binding signal (ELF1): 1.16 fold enrichment (6-mer frequency, TF over GST control)
- binding signal (EHF): 1.21 fold enrichment (6-mer frequency, TF over GST control)
- binding signal (SPI1): 1.12 fold enrichment (6-mer frequency, TF over GST control)
- binding signal (SPIB): 1.18 fold enrichment (6-mer frequency, TF over GST control)
- binding signal (ELK3): 1.14 fold enrichment (6-mer frequency, TF over GST control)
- binding signal (FEV): 1.24 fold enrichment (6-mer frequency, TF over GST control)
- binding signal (ETV5): 1.14 fold enrichment (6-mer frequency, TF over GST control)
- binding signal (HSF1): 1.03 fold enrichment (6-mer frequency, TF over GST control)
- binding signal (SPIC): 1.33 fold enrichment (6-mer frequency, TF over GST control)
- binding signal (ELF4): 1.29 fold enrichment (6-mer frequency, TF over GST control)
- binding signal (ELK4): 1.36 fold enrichment (6-mer frequency, TF over GST control)
- binding signal (ETV2): 1.18 fold enrichment (6-mer frequency, TF over GST control)
- binding signal (ELF3): 1.22 fold enrichment (6-mer frequency, TF over GST control)
- binding signal (CRX): 1.21 fold enrichment (6-mer frequency, TF over GST control)
- binding signal (ETV1): 1.08 fold enrichment (6-mer frequency, TF over GST control)
